From PubChem
Shown are actives, neighbours in structure and some others; about 1.8% of the full set was active somewhere.
HEK293 tox = qHTS of GLP-1 Receptor Inverse Agonists: Cytotox Screen; HEK293 cAMP-luciferase reporter cells, luminescence, 24 h; Potency, µM (series often up to 38.3 µM), most hits filed as inhibitors; hit rate 0.13% among 410,000; AID 624418, 2012;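 further: loss of luciferase light is scored as toxicity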
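Here, cytotoxicity is scored as loss of luminescence. The MLSMR collection was tested on cells seeded in medium containing 10% Nu serum, with a 24 hr compound exposure preceded by 12 hours of culture.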
TRPML1 ag = qHTS for Agonists of the Human Mucolipin Transient Receptor Potential 1 (TRPML1); hit rate 0.12% among 410,000; activation, % (test concentration not listed); AID 624414, 2012; TRPML1-expressing cells, Ca2+ dye fluorescence, FDSS; in the data active means activation above about 50%; inconclusive means mostly about 30% to 49%
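Agonist activity was taken from a 110 s kinetic Ca2+ dye read on the FDSS after pinning compounds onto TRPML1-DL cells. The cells were seeded at 1,500/well with Tet inducer, incubated about 16 h, then dye-loaded at room temperature.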
GLP1R ag = qHTS of GLP-1 Receptor Agonists | AID 624172, 2012 | Potency, µM (doses to about 45.6 µM), usual class: activators | HEK293 GLP-1R CRE-luciferase, luminescence, 4-6 h; cells express a hypersensitive GLP-1R form | hit rate 0.007% among 380,000 | Glucagon-like peptide 1 receptor (Homo sapiens), P43220
Target sequence (P43220 whole entry, looked up): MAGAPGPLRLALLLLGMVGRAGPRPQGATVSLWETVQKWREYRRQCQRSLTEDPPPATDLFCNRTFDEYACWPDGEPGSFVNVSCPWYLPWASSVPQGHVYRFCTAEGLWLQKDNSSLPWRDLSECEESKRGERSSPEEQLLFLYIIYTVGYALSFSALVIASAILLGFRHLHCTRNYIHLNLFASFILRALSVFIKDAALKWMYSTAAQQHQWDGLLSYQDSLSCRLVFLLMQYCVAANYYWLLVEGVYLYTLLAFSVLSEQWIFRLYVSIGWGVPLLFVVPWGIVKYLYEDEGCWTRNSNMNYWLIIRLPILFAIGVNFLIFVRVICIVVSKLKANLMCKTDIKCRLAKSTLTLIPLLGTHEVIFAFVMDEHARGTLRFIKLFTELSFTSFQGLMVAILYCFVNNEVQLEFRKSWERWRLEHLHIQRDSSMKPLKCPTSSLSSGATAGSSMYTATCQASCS
GLP1R inv ag = qHTS of GLP-1 Receptor Inverse Agonists (Inhibition Mode) | HEK293 GLP-1R CRE-luciferase, luminescence, 24 h; GLP-1R form is constitutively active | hit rate 1.6% among 410,000 | AID 624417, 2012 | Glucagon-like peptide 1 receptor (Homo sapiens), P43220 | Potency, µM (series often up to 38.3 µM), most hits filed as inhibitors; further: nearly all actives have a fitted effect of over 55% in size
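Assay principle: reduced luminescence from a cAMP-responsive reporter in HEK293 cells co-expressing a constitutively active GLP-1R. Conditions: 24 hr compound incubation, 37 deg C, 5% CO2.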
TRPML1 blocker = qHTS for Inhibitors of the Human Mucolipin Transient Receptor Potential 1 (TRPML1). Mucolipin-1 (Homo sapiens), Q9GZU1. TRPML1-inducible cells, Ca2+ dye fluorescence, FDSS; active compounds read low; inhibition of EC80 agonist-evoked calcium signal. activity change, negative = inhibition, % (test concentration not listed). hit rate 0.02% among 390,000; in the data active means activity change below about -50%; inconclusive means between about -30% and that limit;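 further: stimulus is agonist 54-4 at its EC80 concentration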
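Calcium fluorescence in TRPML1-DL cells induced overnight with Tet: a 110 s read after compound pin addition, then a 110 s antagonist read after challenge with 54-4 at 4 uM final (EC80).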
Hits are given with their value; 0 = inactive; ? = inconclusive; - = no result given. Unless noted, the call rests on the fitted dose curve; in most records, active means well fitted curve in the direction sought with a large enough effect; inconclusive means small, poorly fitted or top-dose-only effect, or another doubt; inactive means no such curve, though single readings can be large; an effect the other way counts as inactive or inconclusive.

SMILES | HEK293 tox | TRPML1 ag | GLP1R ag | GLP1R inv ag | TRPML1 blocker
COC(=O)c1c(-c2ccc(Cl)cc2)noc1N1CCN(c2cccc(OC)c2)CC1 | 0 | 0 | - | 0 | 0
Cc1cnc2c(c1SCC(=O)Nc1ccc(F)cc1F)c(=O)n(C)c(=O)n2C | 0 | 0 | - | 0 | 0
COc1ccc(/C=N/Nc2nccnc2Cl)cc1 | ? | 0 | 0 | 11.2µM | 0
Cc1cc(C)nc(-n2nc(C)cc2NC(=O)CN2CCC(C)CC2)n1 | 5.01µM | 0 | 0 | ? | 0
Cc1ccc(C)c(C(=O)Nc2cc(C)nn2-c2nc(C)cc(C)n2)c1 | 1.78µM | 0 | 0 | ? | 0
Fc1ccc2cnc(-c3ccccc3)c(-c3ccc(C(F)(F)F)cc3)c2c1 | 0 | 0 | 0 | 12.6µM | 0
CC(C)CN(CCCNC(=O)c1cc(-c2ccc(Br)s2)nc2ccccc12)CC(C)C | 0 | 0 | - | 0 | 0
CCCOc1ccc2c(c1)C(=NN=C(N)N)c1cc(OCCC)ccc1-2 | ? | 0 | 0 | 1.78µM | 0
CC1=C(C(=O)Nc2cc(Cl)ccc2C)C2(CCCCC2)OC1=O | 0 | 0 | - | ? | 0
CCNc1nc(NCc2ccco2)c2ccccc2n1 | - | 72 | - | - | -
Cc1ccc(CCNC(=O)CCCn2c(=O)c3ccccc3n(CC(=O)Nc3cc(Cl)ccc3C)c2=O)cc1 | 0 | 0 | 0 | 0 | 0
Cc1cc(C)nc(NC(=O)/C=C/c2ccccc2Cl)n1 | 0 | 0 | 0 | 0 | 0
N#C/C(=C\c1ccc(-c2ccc(Cl)c(C(=O)O)c2)o1)c1nc2ccccc2[nH]1 | 0 | 0 | - | 0 | 0
CCC[C@@H]1CCCO[C@@](C(=O)NCc2ccccn2)(C(F)(F)F)C1 | 0 | 0 | 0 | ? | 0
Cc1nc2cccnc2n1C1CCN(S(=O)(=O)c2ccc(C(C)C)cc2)CC1 | 0 | 0 | - | 0 | 0
CCOc1ccc(OCC)c(NC(=O)Cn2nc(CC)n3c(cc4sccc43)c2=O)c1 | 0 | 0 | - | 0 | 0
CC(C)Cn1c(N)c(C(=O)COC(=O)CC23CC4CC(CC(C4)C2)C3)c(=O)n(C)c1=O | 0 | 0 | 0 | 2.82µM | 0
COc1cccc(/C=N/Nc2cc(-n3nc(C)cc3-c3ccccc3)ncn2)c1O | 2.2µM | 0 | 0 | 3.5µM | 0
O=C(NC1CCN(Cc2ccccc2)CC1)c1cccc(NS(=O)(=O)c2ccc(Br)cc2)c1 | 0 | 0 | 0 | 11.2µM | 0
CCCCCCN1C[C@H](O)[C@@H](n2cc(-c3ccc(F)cc3)nn2)C[C@@H]1c1ccccc1 | 0 | 0 | 0 | 5.01µM | 0
CCN(CC)CCNC(=O)c1ccc(Cl)c(S(=O)(=O)N2CCCCCC2)c1 | 0 | 0 | 0 | 2.5µM | 0
N=c1n(Cc2ccccc2)c2ccccc2n1CC(O)COc1ccc(Cl)cc1Cl (configuration not stated) | ? | 0 | 0 | ? | 0
CCCCCc1ccc(OCCCC[n+]2ccc(C)cc2)c(CCCCC)c1 | ? | 0 | 0 | ? | 0
COc1cccc(-n2c(=O)c3c(C)c(C)sc3n(CC(=O)Nc3ccccc3OC)c2=O)c1 | 0 | 0 | - | 0 | 0
COc1cccc(-c2cccc(NC(=O)C3CCN(Cc4nccs4)CC3)c2)c1 | 0 | 0 | 0 | 0 | 0
SMILES | HEK293 tox | TRPML1 ag | GLP1R ag | GLP1R inv ag | TRPML1 blocker
O=C(NCCN1CCOCC1)c1ccc(Cl)c(S(=O)(=O)N2CCCCC2)c1 | 0 | 0 | 0 | 0 | 0
O=C(NCc1ccc(F)cc1)C1CCCN(c2ncnc3onc(-c4ccc(F)cc4)c23)C1 (configuration not stated) | 0 | 0 | - | ? | 0
CCc1ccc(-c2cc(C)no2)cc1S(=O)(=O)N1CCCN(Cc2ccc(F)cc2)C1 | 0 | 0 | 0 | 2.51µM | 0
CC(C)(C)c1ccc(C(=O)N2CCC(c3nc4ccccc4o3)CC2)cc1 | 0 | 0 | - | ? | 0
COc1ccccc1NC(=O)CSc1oc(-c2cccs2)nc1S(=O)(=O)c1ccccc1 | 0 | 0 | - | ? | 0
CCCCCCc1cc2cc(-c3cn4c(n3)sc3cc(OC)ccc34)c(=O)oc2cc1O | 0 | 0 | - | 0 | -70.7
COc1ccc(S(=O)(=O)Nc2ccc3oc4c(c3c2)CCCC4)cc1 | 0 | 0 | - | ? | 0
O=C(Nc1ccc(Cl)cc1)/C(=C/c1cccc(O)c1)c1nc2ccccc2s1 | 0 | 0 | 0 | 2.82µM | 0
Cc1ccc(C)c(S(=O)(=O)/N=C2\C=C(NS(=O)(=O)c3ccccc3)C(=O)c3ccccc32)c1 | 0 | 0 | 0 | 0 | 0
Nc1ccc2oc(Cc3ccc(Cl)cc3)nc2c1 | 0 | 0 | - | 0 | 0
COc1ccc(COc2cc(-c3cccc(OC)c3)nc3ccc(NC(=O)c4cccnc4)cc23)cc1 | 0 | 0 | 0 | 2.8µM | 0
CC(C)CC(=O)NC(NC(=S)Nc1cccc2cccnc12)C(Cl)(Cl)Cl (configuration not stated) | 0 | 0 | 0 | 7.9µM | 0
O=C(NCCc1csc2nc(-c3cccc(F)c3)nn12)c1ccc(Br)o1 | 0 | 0 | - | 0 | 0
COC(=O)c1ccccc1NC(=O)Cn1c(=O)n(-c2ccc(C)cc2)c(=O)c2ccccc21 | 0 | 0 | - | ? | 0
O=C(Nc1cc(-c2ccccc2F)nn1-c1ccccc1)c1ccccc1Br | 0 | 0 | - | ? | 0
COc1ccc(/C=C/C(=O)Nc2ccc3nc4c(c(Nc5ccc(OC)c(OC)c5)c3c2)CCCC4)cc1 | 4.5µM | 0 | - | 8.9µM | 0
CCC(C)c1ccccc1NC(=O)CN(C)CCOc1ccc(Cl)cc1 (configuration not stated) | 0 | 0 | 0 | 10µM | 0
CC(=NNC(=S)N(Cc1ccccn1)Cc1ccccn1)c1cnccn1 | 4.5µM | 0 | 0 | ? | 0
CC(C)(C)n1ncc2c(=O)n(Cc3cccc(Oc4ccccc4)c3)cnc21 | - | 0 | - | - | 0
O=C1N[C@@H](Cc2ccccc2)C(=O)N2[C@@H]3N(S(=O)(=O)c4ccccc4)c4ccccc4[C@]3(Br)C[C@@H]12 | 0 | 0 | 0 | 10µM | 0
Cc1ccc(-c2noc(C3CCCN(C(=O)c4ccc(Cl)cc4)C3)n2)o1 (configuration not stated) | 0 | 0 | 0 | ? | 0
CN(C)CCCNc1nc(N)c([N+](=O)[O-])c(NC2CCCCC2)n1 | 0 | 0 | 0 | 12.6µM | 0
Cc1onc(-c2ccccc2Cl)c1C(=O)N1CCCc2ccccc21 | 0 | 0 | 0 | 0 | 0
COc1ccc(CNC(=O)CN2CCN(C(c3ccccc3)c3ccccc3)CC2)cc1 | 0 | 0 | 0 | 12.6µM | 0
C/C(=C(\CCO)SSCC1CCCO1)N(C=O)Cc1cnc(C)nc1N (configuration not stated) | - | - | 0 | - | -
CCC(C(=O)OCC(=O)N1C(C)CCCC1C)c1ccccc1 (configuration not stated) | 0 | 0 | 0 | 8.91µM | 0
